# Screen size: about 69,000 compounds; about 1,000 (1.4%) showed an effect of 50% or more. Shown is part of a subset that was picked to be rich in strong results.
# System: Leishmania donovani
# Experiment: Leishmania intramacrophage assay
# Format: functional, organism-based
# Parameters: scale not given: in the data most compounds retested in dose-response had high values
compound,measurement,setting,value
Cl.O=S(=O)(c1ccc(Cl)cc1)N1CCc2nc(C3CCNCC3)ncc2C1,Percent Effect,"30.3 µM, […]",-22.35%
Cc1ccc(S(=O)(=O)N2CCc3nc(C4CCNCC4)ncc3C2)cc1.Cl,Percent Effect,"30 µM, 30.03 µM",-1.201%
O=S(=O)(c1ccccc1Cl)N1CCc2nc(C3CCNCC3)ncc2C1,Percent Effect,"30 µM, 30.03 µM",50.23%
Cc1nc(C2CCCN2Cc2nc(C3CC3)no2)no1 (configuration not stated),Percent Effect,30 µM,21.89%
CCCN(CCC)C(=O)c1cc(CN2CCC(O)CC2)on1,Percent Effect,"30.3 µM, […]",36.24%
CCn1ncc(Cn2cc(Cl)c(N)n2)c1C,Percent Effect,"30.3 µM, […]",-8.997%
Cc1nc(NCc2noc(C3CCCO3)n2)c2sccc2n1 (configuration not stated),Percent Effect,"30.3 µM, […]",29.04%
COc1ccnc(CNc2nc(C)nc3ccsc23)c1,Percent Effect,"30.3 µM, […]",56.7%
COc1ccnc(CNc2nc(C)nc(C)c2C)c1,Percent Effect,"30.3 µM, […]",39.23%
CCc1csc(C2CCCN(C(=O)c3ccc4c(c3)OCO4)C2)n1 (configuration not stated),Percent Effect,"30.3 µM, […]",-18.73%
Cc1ccc(S(=O)(=O)N2CC(C)Oc3ncccc32)c(C)c1 (configuration not stated),Percent Effect,"30.3 µM, […]",55.69%
Cc1ccc(S(=O)(=O)N2CC(C)Oc3ncccc32)c(F)c1 (configuration not stated),Percent Effect,"30.3 µM, […]",21.87%
CC1CN(S(=O)(=O)c2ccc(F)cc2F)c2cccnc2O1 (configuration not stated),Percent Effect,"30.3 µM, […]",30.4%
CN(CC1(CO)CCC1)C(=O)c1cc(COc2ccccc2F)[nH]n1,Percent Effect,"30.3 µM, […]",-17.63%
COc1ccc2c(c1)CCCN(C(=O)NCC1CCCO1)C2 (configuration not stated),Percent Effect,"30.3 µM, […]",6.687%
COc1ccc2c(c1)CCCN(CC(=O)NCC1CCCO1)C2 (configuration not stated),Percent Effect,"30.3 µM, […]",55.19%
COc1ccc2c(c1)CN(CC(=O)NC1CCCC1)CC2,Percent Effect,"30.3 µM, […]",-7.68%
CC(=O)NC(C)C(=O)N(Cc1ccc(C)c(C)c1)C1CC1 (configuration not stated),Percent Effect,"30.3 µM, […]",-3.591%
COc1ccccc1-c1ncc(CN2C[C@H](O)[C@@H](N3CCCC3)C2)s1,Percent Effect,"30.3 µM, […]",4.457%
COc1ccccc1-c1ncc(CN2CCCC[C@H](N(C)C)C2)s1,Percent Effect,"30.3 µM, […]",36.23%
COc1ccccc1-c1ncc(CN2C[C@@H](N(C)C)[C@H](C(C)C)C2)s1,Percent Effect,"30.3 µM, […]",52.36%
CNC(=O)CN1CC[C@H]2CN(C(=O)c3ccc(C)cc3)C[C@H]2C1.O=C(O)C(F)(F)F,Percent Effect,"30.3 µM, […]",2.501%
CCN1CCn2c(C)cnc2C12CCN(C(=O)N(C)C)CC2.O=C(O)C(F)(F)F.O=C(O)C(F)(F)F,Percent Effect,"30.3 µM, […]",6.426%
CC(C)c1cc(C(=O)N2CCOCC2CC(=O)c2ccco2)nn1C (configuration not stated),Percent Effect,"30.3 µM, […]",-24.4%
Cc1nn(-c2ccccc2Cl)c(C)c1CCC(=O)O,Percent Effect,"30.3 µM, […]",-26.02%
NCC(c1ccc(Cl)cc1)N1CCc2sccc2C1 (configuration not stated),Percent Effect,"30.3 µM, […]",40.17%
NCC(c1ccccc1)N1CCc2sccc2C1 (configuration not stated),Percent Effect,"30 µM, 30.03 µM",28.55%
CC(C)c1ccc(C(CN)N2CCc3sccc3C2)cc1 (configuration not stated),Percent Effect,"30.3 µM, […]",82.67%
O=C(NCCSC1CCCC1)c1ccc(F)cc1F,Percent Effect,"30.3 µM, […]",24.13%
COc1ccccc1N1CCN(C(=O)Cn2nc(C)c(Cl)c2C)CC1,Percent Effect,"30.3 µM, […]",31.83%
c1ccc2oc(CCCN3CCCC(Cn4cncn4)C3)nc2c1 (configuration not stated),Percent Effect,30 µM,8.044%
Cc1cc(C(=O)N2C[C@H]3CC[C@@H]2CN(Cc2ccccn2)C3)nc(C)n1,Percent Effect,"30.3 µM, […]",16.91%
CC(=O)Nc1ccc(CNCC(O)c2ccc(Cl)cc2)cc1 (configuration not stated),Percent Effect,"30.3 µM, […]",-0.7096%
CC(C)Nc1ncnc2c1CCN(c1cc(C(F)(F)F)ncn1)CC2,Percent Effect,"30.3 µM, […]",9.513%
CCOc1ccccc1CNC(=O)N(CC)C(C)c1cccnc1 (configuration not stated),Percent Effect,"30.3 µM, […]",14.76%
CCN(C(=O)NCc1ccccc1OC(F)F)C(C)c1cccnc1 (configuration not stated),Percent Effect,"30.3 µM, […]",43.41%
CCN(C(=O)NCc1ccc(C)cc1OC)C(C)c1cccnc1 (configuration not stated),Percent Effect,"30.3 µM, […]",51.84%
Cc1ccc2c(n1)N(Cc1cccnc1)CCN(C(=O)C1CC=CC1)C2,Percent Effect,"30.3 µM, […]",-19.75%
Cc1ccc2c(n1)N(CC1CC1)CCN(Cc1cnn(C)c1)C2,Percent Effect,"30.3 µM, […]",26.83%
Cc1ccc2c(n1)N(Cc1cccnc1)CCN(Cc1cnn(C)c1)C2,Percent Effect,"30.3 µM, […]",76.22%
Cc1nn(C)c(Cl)c1C1CCCN1C(=O)c1nccnc1N (configuration not stated),Percent Effect,"30 µM, 30.03 µM",1.892%
CC(NC(=O)NCCCn1cncn1)c1ccccc1Cl (configuration not stated),Percent Effect,"30 µM, 30.03 µM",-19.77%
O=C(O)Cc1cnc(-c2c(Cl)cccc2Cl)s1,Percent Effect,"30.3 µM, […]",39.96%
Cc1noc([C@H]2C[C@H]3OCC[C@H]3N(Cc3ccc(F)cc3)C2)n1.O=C(O)C(F)(F)F,Percent Effect,"30.3 µM, […]",51.58%
Cc1noc([C@H]2C[C@H]3OCC[C@H]3N(Cc3ccc4c(c3)OCO4)C2)n1.O=C(O)C(F)(F)F,Percent Effect,"30 µM, 30.03 µM",25.3%
CCc1ccc(CN2C[C@@H](c3nc(C)no3)C[C@H]3OCC[C@H]32)o1.O=C(O)C(F)(F)F,Percent Effect,"30.3 µM, […]",-6.961%
Cc1cccnc1NC(=O)c1ccc(F)c(S(=O)(=O)NC2CC2)c1,Percent Effect,"30.3 µM, […]",2.163%
CC(=O)Nc1ncc(S(=O)(=O)Nc2cccc(C)c2)s1,Percent Effect,"30.3 µM, […]",11.84%
CC(=O)Nc1ncc(S(=O)(=O)Nc2cccc(F)c2)s1,Percent Effect,"30.3 µM, […]",-21.07%
CC(=O)Nc1ncc(S(=O)(=O)Nc2cccc(O)c2)s1,Percent Effect,"30.3 µM, […]",53.03%
Cc1cnc(N2CC[C@@H]3O[C@@H](COCC(=O)N(C)C)CC[C@@H]32)nc1.O=C(O)C(F)(F)F,Percent Effect,"30.3 µM, […]",58.41%
CN(C)C(=O)COC[C@@H]1CC[C@H]2[C@H](CCN2c2ncccn2)O1.O=C(O)C(F)(F)F,Percent Effect,"30.3 µM, […]",37.88%
